# From ChEMBL document CHEMBL3433997, “St. Jude Leishmania screening dataset” (2016)
# Where “and” joins values, the source holds several entries; their conditions need not be identical. Equal entries are not always repeated.
# Experiments:
# Assay type in all cases: functional
# [1] = biological target: Solute carrier family 2, facilitated glucose transporter member 1 (Homo sapiens) (UniProt P11166); assay: ST_JUDE_LEISH: Cytotoxicity at 2uM final concentration against transgenic Leishmania Mexicana promastigotes LmGLUT1 that are glucose transport deficient and complemented with the human glucose transporter GLUT1. Activity is measured by DNA content using SYBR green in vitro
# Chain of Solute carrier family 2, facilitated glucose transporter member 1 (Homo sapiens) (P11166 whole entry): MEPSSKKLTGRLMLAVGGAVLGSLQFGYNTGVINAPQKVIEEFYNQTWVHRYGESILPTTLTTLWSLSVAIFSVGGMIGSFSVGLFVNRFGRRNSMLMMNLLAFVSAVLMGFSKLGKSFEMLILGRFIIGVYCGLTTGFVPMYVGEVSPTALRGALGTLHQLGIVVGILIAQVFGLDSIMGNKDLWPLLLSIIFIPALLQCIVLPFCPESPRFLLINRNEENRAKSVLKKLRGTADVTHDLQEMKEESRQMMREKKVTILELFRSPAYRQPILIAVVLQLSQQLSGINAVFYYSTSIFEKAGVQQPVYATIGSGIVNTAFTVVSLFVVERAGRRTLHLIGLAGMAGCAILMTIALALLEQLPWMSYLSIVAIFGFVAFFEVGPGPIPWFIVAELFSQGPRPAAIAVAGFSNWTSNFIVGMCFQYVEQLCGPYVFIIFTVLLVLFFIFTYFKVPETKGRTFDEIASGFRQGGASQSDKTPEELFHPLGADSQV
# [2] = biological target: Hexose transporter 1 (Plasmodium falciparum) (UniProt O97467); assay: ST_JUDE_LEISH: Cytotoxicity at 2uM final concentration against transgenic Leishmania Mexicana promastigotes LmPfHT that are glucose transport deficient and complemented with the Plasmodium falciparum hexose transporter. Activity is measured by DNA content using SYBR green in vitro
# [3] = biological target: Glucose transporter (Leishmania mexicana) (UniProt O61059); assay: ST_JUDE_LEISH: Cytotoxicity at 2uM final concentration against transgenic Leishmania Mexicana promastigotes LmGT2 that are glucose transport deficient and complemented with the L. Mexicana glucose transporter 2. Activity is measured by DNA content using SYBR green in vitro
Structure (SMILES),inhibition [1],inhibition [2],inhibition [3]
Cc1cc(=O)c(-c2ccc(Oc3cccc(Cl)c3)cc2)c(C)[nH]1,6.01%,5.62%,2.24%
COc1ccc2nccc([C@@H](O)CN3CCC(NCc4nc5c(cc4Cl)SCC(=O)N5)C(F)C3)c2c1 (stereo partly specified),2.28% and 11.3%,2.07% and 9.64%,1.15% and 6.72%
N=C(N)NN=CC(=O)Nc1cccc(C(F)(F)F)c1,0.23%,0.15%,-1.62%
CCCCc1ccc(Cc2cnc3nc(N)nc(N)c3c2C)cc1,11.6%,23%,15.6%
O=C(NCCN1CCCC1)c1cccc(-c2ccc(-c3nc4ccccc4[nH]3)s2)c1,3.42%,1.36%,4.63%
Cc1nc2ccccn2c1C1(O)C(=O)Nc2c(Cl)cc(Cl)cc21 (stereo unspecified),5.72%,4.95%,2.71%
CCc1nc2nc(C)cc(Nc3ccc(F)c(Cl)c3)n2n1,-2.16%,-3.69%,-1.67%
O=C(Nc1ccsc1)Nc1cccc(-c2cccc(-c3nc4cc(C(F)(F)F)ccc4[nH]3)c2)c1,-1.45%,1.47%,1.55%
C#CC[C@@H](NC(N)=O)C(=O)O,-0.51%,1%,0.41%
COc1ccc(N2C(N)=NC(N)=NC2(C)C)cc1,1.65%,3.07%,2.77%
C=CC[C@H](C[C@H](O)[C@H](Cc1ccccc1)NC(=O)c1ccc(-n2cccn2)cc1)C(=O)NC1CCCCC1,9.63%,9.73%,9.59%
COc1cc2nc(NCCc3ccccc3)nc(NCc3ccc(C#N)cc3)c2cc1OC,3.59%,6.39%,2.83%
CC(C)Cc1ccc(N2CCN(CCCCNC(=O)c3ccc(NC(=O)c4ccc(Cl)c(Cl)c4)cc3)CC2)cc1,1.28%,1.46%,0.21%
Cc1c(Cl)cccc1N=C(S)NN=Cc1ccccn1,1.43%,2.56%,-0.2%
CCOC(=O)c1ccc(Nc2cc(Nc3ccc(C(=O)OCC)cc3)nc(C)n2)cc1,7.7%,35.2%,3.24%
CCc1nc(N)nc(N)c1-c1ccc(Cl)cc1,2.26%,3.31%,3.36%
COc1cc(NC(=O)c2sc(-c3ccc(Cl)cc3)cc2NC(=O)CN2CCCC2)ccc1OCCN1CCCC1,5.97%,9.91%,4.39%
COc1ccc2nccc(N/N=C/c3cccc([N+](=O)[O-])c3)c2c1,3.18%,2.68%,4.33%
Cc1n[nH]c2cc(F)c(-c3cc(OC[C@@H](N)Cc4ccccc4)cnc3-c3ccoc3)cc12,10.8%,16.1%,6.42%

Structure (SMILES),inhibition [1],inhibition [2],inhibition [3]
CC1(C)N=C(N)N=C(N)N1OCC1COc2ccccc2O1 (stereo unspecified),1.54%,0.64%,0.96%
Cc1ncc([N+](=O)[O-])n1CCOC(=O)NC(Nc1ccc(Br)cc1)C(Cl)(Cl)Cl (stereo unspecified),2.8%,0.15%,-1.63%
CN1CCC(c2c[nH]c3ccc(NC(=O)Nc4ccc(-c5ccncc5)cc4Cl)cc23)CC1,1.45%,1.38%,2.14%
CN(Cc1cccc(F)c1)C1CCN(c2cc(NC(=O)c3ccc(F)cc3)ccn2)C1 (stereo unspecified),2.33%,-0.57%,1.63%
CC(C)(C)SCC(O)Cn1c2ccc(Br)cc2c2cc(Br)ccc21 (stereo unspecified),2.07%,0.65%,-0.28%
COCCCNC(=O)C1CCN(C(c2ccc(Cl)cc2)c2ccc(Cl)cc2)CC1,2.3%,3.44%,4.61%
Cc1c(N=O)cc(C(C)(C)C)c(O)c1C(=O)Nc1ccc([N+](=O)[O-])cc1Cl,2.33%,5.18%,-0.56%
CN(C)CCNCc1ccc(-c2ccc(-c3nc4ccccc4[nH]3)s2)cc1,13.7%,14.5%,12.8%
COc1ccc(C=NNc2ccnc3cc(F)c(C)cc23)c2ccccc12,8.78%,8.43%,4.95%
CCc1ccc(S(=O)(=O)Nc2ccc(CCN3CCC(N4CCCCC4)CC3)cc2)cc1,13.9%,14.9%,11.4%
O=C1CC(C(=O)O)CC(=O)N1,-3.7%,-2.75%,-0.61%
CN1CCN(Cc2ccc(-c3cc4nccc(Nc5ccc(Oc6ccccc6)cc5)c4cc3Cl)o2)CC1,1.96%,2.5%,2.69%
COc1ccc(Cl)cc1N1CCN(CCCNC(=O)c2ccc(-c3nc4cc(Cl)c(Cl)cc4[nH]3)c(C)c2)CC1,1.66%,0.9%,1.04%
CC(C)(C)c1ccc(CN2CCCCC(NC(=O)c3cc(-c4ccccc4Cl)cs3)C2)cc1 (stereo unspecified),2.83%,3.91%,1%
Clc1cccc(C=NNc2ccnc3cc(Cl)ccc23)c1,-1.51%,-2.17%,-3.26%
COc1cccc(CCNCCCCCCNCCc2ccc(Cl)cc2)c1,2.26%,2.74%,2.55%
CC(=O)Oc1c(Cl)c(C)nc(C)c1-c1ccc(Oc2ccc(Cl)cc2)cc1,9.11%,9.67%,4.45%
COc1cc2nc(N[C@@H](CO)c3ccccc3)nc(NCc3ccccc3)c2cc1OC,1.12%,2.17%,1.61%
